# High-throughput results deposited in PubChem by National Center for Advancing Translational Sciences (NCATS).
# PNC assembly inh – blocks assembly of the perinucleolar compartment; PC3M PTB-GFP, PNC prevalence imaging, 16 h; hits give low values; activity change (PNC), negative = inhibition, % at 10 µM; 140,000 compounds, 3.1% hits; AID 2417;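 active = readout at or below -70, meaning at least 70% loss of cells showing the perinucleolar compartment, a nuclear body marking cancer cells; inconclusive = readout between -30 and a set limit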
#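 Read-out is percentage of cells bearing a perinucleolar compartment, from automated 20x imaging of fixed, Hoechst-stained PC3M PTB-GFP cells. Cells were seeded 4 h, then exposed 16 h to compound (23 nl of library stock) in duplicate plates.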
# Tau ThT inhib – tau fibrillization inhibition (ThT binding); recombinant tau K18 P301L, heparin-induced fibrillization, ThT fluorescence; AID 1460; 270,000 compounds, 2.1% hits; Potency, µM (series often up to 57.4 µM), actives largely listed as inhibitors; P10636; note: nearly all actives have a fitted effect of over 55% in size
# Target sequence (P10636 561-689 P618L limits assumed): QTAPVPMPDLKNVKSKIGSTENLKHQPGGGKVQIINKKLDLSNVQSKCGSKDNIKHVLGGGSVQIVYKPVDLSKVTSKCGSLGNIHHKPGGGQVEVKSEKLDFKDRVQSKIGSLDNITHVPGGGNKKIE
#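 Heparin-induced (20 uM) aggregation of recombinant human K18 P301L tau, 15 uM unlabeled with 0.24 uM labeled, pH 7 acetate buffer, 6 hr at 37 C with compound. Fibrils quantified by 30 uM ThT fluorescence after 1 hr ambient incubation.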
# TRb-SRC2 inh – TRbeta-SRC2 interaction inhibition; Potency, µM (doses to about 106 µM), most hits filed as inhibitors; 280,000 compounds, 0.065% hits; TRbeta-SRC2 peptide binding, fluorescence polarization; receptor liganded with 1 µM T3; AID 1469; note: nearly all actives have a fitted effect of over 50% in size
# Target sequence (P10828 whole entry, looked up): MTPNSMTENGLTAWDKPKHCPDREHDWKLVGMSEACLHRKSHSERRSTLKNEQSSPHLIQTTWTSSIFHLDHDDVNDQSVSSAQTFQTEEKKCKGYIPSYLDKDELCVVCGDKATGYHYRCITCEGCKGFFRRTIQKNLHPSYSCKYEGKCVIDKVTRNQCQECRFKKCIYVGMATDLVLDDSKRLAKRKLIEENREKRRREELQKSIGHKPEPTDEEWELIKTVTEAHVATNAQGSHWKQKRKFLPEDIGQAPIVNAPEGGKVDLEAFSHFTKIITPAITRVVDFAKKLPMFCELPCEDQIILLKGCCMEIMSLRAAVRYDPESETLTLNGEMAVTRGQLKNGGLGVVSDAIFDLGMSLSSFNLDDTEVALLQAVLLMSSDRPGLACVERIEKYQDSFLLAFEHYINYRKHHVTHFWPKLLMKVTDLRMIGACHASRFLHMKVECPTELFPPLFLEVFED
#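 Polarization signal, normalized between peptide-alone and full complex controls, measured compound effects on T3-liganded human TRb LBD (0.6 uM) binding 20 nM Texas Red SRC2 peptide after 5 hr.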
# TR SRC2 fluor cs – alters Texas Red total fluorescence, flagging assay interference; TRb/SRC2 Texas Red total fluorescence interference; Potency, µM (titrated, usually from 106 µM); 280,000 compounds, 0.29% hits; active = well fitted curve in either direction with a large enough effect; inconclusive = small, poorly fitted or top-dose-only effect
#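 Human TRb ligand-binding domain at 0.6 uM with 20 nM Texas Red SRC2 peptide in Tris buffer containing 1 uM T3 and 5% DMSO, incubated with compound 5 h at ambient temperature. Total fluorescence (555/632 nm) calculated as parallel + 2 × perpendicular.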
# Tau fluor cs – counter-screen for tau fibril formation inhibitors; tau K18 P301L Alexa594 fluorescence, heparin fibrillization; Potency, µM (top dose mostly 57.7 µM); 280,000 compounds, 0.93% hits; AID 1463; note: nearly all actives have a fitted effect of over 55% in size
#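 Human tau K18 P301L (15 uM unlabeled, 0.24 uM Alexa 594-labeled) in 100 mM sodium acetate pH 7 with 20 uM heparin, 6 hr at 37 C. ThT 30 uM added, 1 hr ambient; Alexa 594 FP and total fluorescence read at 555/632 nm.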
# Tau fibril FP – blocks human tau fibril formation measured by polarization; P10636; K18 P301L tau heparin fibrillization, Alexa594 FP, 6 h; Potency, µM (top dose mostly 57.7 µM), usual class: inhibitors; 280,000 compounds, 0.39% hits; AID 1468; note: nearly all actives have a fitted effect of over 55% in size
#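 Heparin (20 uM) drove fibril formation of recombinant tau K18 P301L, 15 uM unlabeled with 0.24 uM Alexa 594 label, for 6 hr at 37 C in 100 mM sodium acetate pH 7. Fluorescence polarization (555/632 nm) read 1 hr after 30 uM ThT.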
# Numbers stand for hits; . = inactive; ? = inconclusive; / = not tested or not shown; [ ] = another dose, or the depositor's remark. The list is not random: actives were taken first. Their share in the collection is about 4.6%. Unless noted, calls come from the whole dose curve; as a rule, active = well fitted curve in the direction sought with a large enough effect; inconclusive = small, poorly fitted or top-dose-only effect, or another doubt; inactive = no such curve, though single readings can be large; an effect the other way counts as inactive or inconclusive.
SMILES,PNC assembly inh,Tau ThT inhib,TRb-SRC2 inh,TR SRC2 fluor cs,Tau fluor cs,Tau fibril FP
O=C(CSc1nnc(-c2cccnc2)o1)Oc1ccccc1,.,?,.,.,.,.
N/C(=N\OC(=O)c1cc(-c2ccccc2)nc2ccccc12)c1ccc(Cl)cc1,.,.,.,.,.,.
CCc1ccc2oc(-c3cc(N=Cc4cccc(OC)c4O)ccc3O)nc2c1,?,14µM,.,.,?,.
Cc1ccc2nc(SCC(=O)Nc3cc(C(F)(F)F)ccc3N3CCOCC3)[nH]c2c1,-103.6,.,.,.,?,.
O=C(CSc1nnc(-c2cccnc2)o1)c1cc2ccccc2oc1=O,-99,?,.,.,.,.
CN(C)C(=S)Nc1ccc2ccccc2c1,?,.,.,.,.,.
Clc1ccc(OCc2nn3c(C4CCCCC4)nnc3s2)c(Cl)c1,-82.1,.,.,.,.,.
O=C(O)CSc1nnc(-c2ccccc2)o1,.,.,.,.,.,.
Cc1nc(NCCCO)c(C#N)c2c1COC(C)(C)C2,-122,.,.,.,.,.
COc1ccc(Nc2nc(NN)nc(C)c2[N+](=O)[O-])cc1,/,14µM,.,.,?,.
CSc1nnc(C)c(/C=C/NOCc2cccc(F)c2)n1,/,.,.,.,.,.
CCOc1ccc(-c2nnc(SCC(=O)NC3CCCCC3)nc2-c2ccc(OCC)c(OC)c2)cc1OC,/,.,.,.,.,.
O=C(NC(Cc1c[nH]c2ccccc12)C(=O)N/N=C/c1cccc2ccccc12)c1cccs1 (stereo not given),.,.,.,.,?,?
CCCc1nc(S(=O)(=O)Cc2ccc(Cl)cc2Cl)n[nH]1,-116,.,.,.,.,.
CC1=Nc2ccccc2/C1=C/c1sc(=S)n(-c2cccc(C(=O)O)c2)c1O,/,3.5µM,.,.,?,.
CCN1/C(=C/C(C)=C/c2sc3ccccc3[n+]2CC)Sc2ccccc21,/,1.6µM,?,20µM[fluorescent],0.45µM[fluorescent],?
CC(C)(C)n1nc(C2CC2)cc1NC(=O)Nc1ccc(Cl)cc1,/,.,.,.,.,.
CN(C)c1ccc(NC(=O)Nc2csc3ccccc23)cc1,/,3.5µM,.,.,7.1µM[quencher],.
Cc1[nH]nc2c1C(c1ccc(-c3ccc(Cl)cc3)o1)C(C#N)=C(N)O2 (stereo not given),.,10µM,.,.,?,.
COC(=O)c1cc2oc3ccccc3c2n1Cc1nc(-c2ccccc2C)oc1C,/,.,.,20µM[quencher],.,.
CC(=O)OCCNc1cc(SC(C)C)c2nonc2c1[N+](=O)[O-],/,?,.,.,.,.
CCOC(=O)CCn1nc(-c2ccc(C)cc2)c2ccccc2c1=O,/,?,.,.,.,.
O=C(c1ccccc1)c1ccc(CN2C(=O)c3ccccc3C2=O)o1,?,.,.,.,.,.
CN(C)c1cccc(C(=O)Nc2cccc(F)c2)c1,?,?,.,.,.,.
CC(C)(C)NC(=O)CSc1nnc(NC(=O)CCn2cnc3ccccc3c2=O)s1,-122,.,.,.,.,.
SMILES,PNC assembly inh,Tau ThT inhib,TRb-SRC2 inh,TR SRC2 fluor cs,Tau fluor cs,Tau fibril FP
COc1ccc2[nH]cc(CCNC(=O)Nc3cccc(F)c3)c2c1,/,?,.,.,25.1µM[quencher],?
CCOC(=O)c1c(-c2ccccc2)csc1NC(=O)c1cc(-c2ccc(F)cc2)on1,/,?,.,.,.,?
C(#Cc1ccc(C#CCN2CCCC2)cc1)CN1CCCC1,-90,.,.,.,.,.
O=C(CN1C(=O)S/C(=C/c2cccnc2)C1=O)N1CCOCC1,.,.,.,.,.,.
CCCCCCCCS(=O)C1CS(=O)(=O)CC1O (stereo not given),/,.,5µM,10µM[fluorescent],.,.
CCCC(C)C(=O)Nc1ccncc1 (stereo not given),-100,.,.,.,.,.
N#Cc1nc(-c2ccco2)oc1NCc1ccc(F)cc1,-82,.,.,.,.,.
CCCn1c(O)c(C=Nc2ccccc2)sc1=S,/,.,.,.,?,.
COc1ccccc1CNC(=O)CCn1c(=O)[nH]c2ccsc2c1=O,-100,.,.,.,.,.
Brc1ccc(OCc2nnnn2-c2ccccc2)cc1,/,.,.,.,.,.
Nc1ccc(N2CCCCC2)cc1N1CCCCC1,.,?,.,.,?,?
CS(=O)(=O)N1CCc2cc(-c3csc(NC(=O)Cc4ccccc4)n3)ccc21,-119,.,.,.,?,.
COC(=O)C1=C(CSc2nc3c(cc2C#N)CN(C)CC3)OC(N)=C(C#N)C1c1ccc(F)cc1 (stereo not given),?,25.1µM,.,.,?,?
CCN(CCNC(=O)c1ccc(CSc2nc3ccncc3[nH]2)cc1)c1ccccc1,.,?,.,.,25µM[quencher],.
O=C(Cc1cccs1)NCCSc1c(-c2ccc(Cl)cc2)[nH]c2ccccc12,.,.,.,.,7.1µM[quencher],.
COc1ccc(NC(=O)Nc2ccc3c(c2)N(C)C(=O)CS3)cc1OC,.,.,.,.,.,.
CCOc1cc(Br)cc(C2NC(=O)c3c(sc4c3CCN(C)C4)N2)c1O (stereo not given),/,16µM,.,.,.,.
Cc1cc(-c2csc(N)n2)c(C)n1CCc1ccccc1,-107.7,?,.,.,?,.
Cc1c(-c2cccs2)[n+](=O)c2c(n1[O-])CCCC2,-100,.,.,.,.,.
CC1CC(C)CN(C(=O)c2ccc3c(c2NCCO)C(=O)c2ccccc2C3=O)C1 (stereo not given),?,18µM,.,.,?,.
O=C(c1ccc(C(F)(F)F)cc1)N1CCCCC1,.,.,.,.,.,.
CCCNC(=O)c1ccc(-n2c(-c3ccccc3)cc3c2CCC(C)C3)cc1 (stereo not given),/,.,.,?,?,13µM
COc1cccc(Oc2nc3c(c(=O)n(Cc4ccccc4F)c(=O)n3C)n2C)c1,/,.,.,.,.,.
CCN(CC#CCC(O)(c1ccccc1)C1CCCC1)C(C)C (stereo not given),.,.,.,.,.,.
CC1(C)Cc2c(sc3[nH]c(=S)n(Cc4ccco4)c(=O)c23)CO1,.,28µM,.,.,.,?
Cc1ccc(N(CC(=O)NCc2ccncc2)S(C)(=O)=O)cc1Cl,-84,.,.,.,.,.
CCCCC(=O)NC(Nc1nc(C2CC2)cs1)(C(=O)OCC)C(F)(F)F (stereo not given),.,.,.,.,.,.
